# Source: PubChem BioAssay (NMMLSC)
# FPR ligand = binds the human formylpeptide receptor FPR. P21462. FPR-expressing cells, fluorescent ligand binding, flow cytometry. inhibition, % (test concentration not listed). 0.74% of 24,000 active. AID 440
# Autofluor Jurkat = counter-screen for VLA-4 integrin: compound autofluorescence in Jurkat cells | flow cytometry; active compounds read high; 1 = vehicle-only cell background | fluorescence ratio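 (tested at 10 µM compound in the well)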 | 0.61% of 24,000 active;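 active = fluorescence ratio above 2.44, which is 1 plus 3 SD of all ratios; inconclusive = signal too bright to measure linearly, ratio around 10 or more; inactive = fluorescence ratio below 2.44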;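 note: green fluorescence of cells measured with 488 nm excitation and 530 nm emission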
# VLA-4 antagonist = inhibitors of LDV-FITC ligand binding to Mn2+-activated human VLA-4 integrin | P13612 | Jurkat cells, LDV-FITC binding with Mn2+, flow cytometry; 100% = Mn2+-driven binding gain fully reversed | inhibition, % at 10 µM (by protocol) | 0.2% of 24,000 active | AID 529;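 active = inhibition above 50%; inconclusive = compound itself fluorescent, judged against control cell fluorescence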
# VLA-4 allo ag = allosterically activates the human VLA-4 integrin; Jurkat cells, LDV-FITC binding, flow cytometry; activation, % at 10 µM (by protocol); P13612; 24,000 tested, under 10 active;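 active = fluorescent ligand binding to cells raised by more than 40% of the manganese-induced maximum; inconclusive = compound's own fluorescence above 85% of the ligand control signal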
# FPRL1 binder = human FPRL1 ligand, with FPR counter-screen. P25090. 0.3% of 24,000 active. inhibition, % (concentration not given with the values). FPRL1-expressing cells, fluorescent ligand binding inhibition, flow cytometry
# Target sequence (P25090 whole entry, looked up): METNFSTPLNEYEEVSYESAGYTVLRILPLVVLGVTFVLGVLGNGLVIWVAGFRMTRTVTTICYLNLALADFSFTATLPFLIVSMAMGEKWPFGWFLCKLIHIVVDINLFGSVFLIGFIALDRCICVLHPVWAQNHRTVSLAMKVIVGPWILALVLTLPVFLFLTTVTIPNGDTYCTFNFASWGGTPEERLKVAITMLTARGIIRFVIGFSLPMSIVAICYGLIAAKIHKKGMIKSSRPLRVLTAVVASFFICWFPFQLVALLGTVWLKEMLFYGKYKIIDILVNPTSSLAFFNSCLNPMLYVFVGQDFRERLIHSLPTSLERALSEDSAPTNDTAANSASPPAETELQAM
# Numbers stand for hits; i = inactive; ? = inconclusive; nt = no result shown. Rows were chosen to be rich in hits. Some 1.8% of all compounds tested hit in one or more screens of this group. Cut-off read from the data, not from the text of the source, unless noted: active = inhibition above about 30%; inconclusive = no clear call, values can overlap the other calls; inactive = below that.
SMILES,FPR ligand,Autofluor Jurkat,VLA-4 antagonist,VLA-4 allo ag,FPRL1 binder
COc1ccc(OC)c(C2C(C(=O)c3ccc(C)o3)=C(O)C(=O)N2CCCN2CCOCC2)c1 (configuration not stated),i,nt,nt,nt,i
CC(C)C(C(=O)Nc1ccc2c(c1)OCO2)N1C(=O)c2ccccc2C1=O (configuration not stated),i,i,i,i,i
Cc1ccc2oc(=O)c3cnn(CC(=O)N4CCCc5ccccc54)c3c2c1,i,i,i,i,i
COc1ccc(-c2nnc(Nc3nc4c(OC)cccc4s3)o2)cc1,52,i,66,i,i
CCC(NC(=O)Nc1cc(OC)c(OC)c(OC)c1)(C(F)(F)F)C(F)(F)F,45,i,i,i,55
COc1cccc(-n2c(Cc3cc(=O)[nH]c(=O)[nH]3)nnc2SCC(=O)N2CCCCC2)c1,i,i,i,i,i
CCn1cc(C(=O)NC2CCC(C)CC2)c(=O)c2cc(S(=O)(=O)N3CCCCC3)ccc21 (configuration not stated),32,i,i,i,i
O=C(O)CCCNc1cc(N2CCC3(CC2)OCCO3)c2noc3c2c1C(=O)c1ccccc1-3,32,5.2,?,?,73
CCOC(=O)CCCCC(=O)c1[nH]c(=O)[nH]c1CSc1nc2ccccc2[nH]1,i,i,55,i,i
O=C(NC1CCCCC1)c1noc2c1CCCCC2,i,i,i,i,i
CCOC(=O)c1cc(NC(=O)C2C3CCC(O3)C2C(=O)O)cc(C(=O)OCC)c1 (configuration not stated),i,nt,nt,nt,i
CCOC(=O)CSc1nc2ccccc2n1C(=O)OCC,i,2.8,?,?,i
COC(=O)C1Cc2c([nH]c3ccccc23)CN1 (configuration not stated),i,4.1,?,?,i
CCOc1cc(C2C(C(=O)OCC(C)C)=C(C)N=C3SCCC(=O)N32)ccc1OC(C)=O (configuration not stated),i,i,i,i,i
CC(=O)NC(Cc1cc(C)ccc1C)C(=O)N1CCN(C(=O)Nc2ccc(C(C)=O)cc2)CC1 (configuration not stated),35,i,i,i,i
CCOC(=O)c1c(C)c(C(=O)NCc2ccc3c(c2)OCO3)c(C)n1C,i,i,i,i,i
C=CCOc1cccc(C2/C(=C(/O)c3ccccc3)C(=O)C(=O)N2CCCN2CCOCC2)c1 (configuration not stated),i,nt,nt,nt,i
Cc1cccc(N2CCN(C(=O)COc3cc(=O)n(C)c4ccccc34)CC2C)c1 (configuration not stated),i,i,i,i,i
Cc1c2c(n3c(nc4ccccc43)c1C#N)N(Cc1ccccn1)CC2,i,i,i,i,i
COCc1nnc(NC(=O)c2ccc(S(=O)(=O)N3CCCCCC3)cc2)o1,i,2.5,?,?,i
CCOC(=O)Cn1c(=O)oc2cc(S(=O)(=O)Nc3cc(Cl)ccc3OC)ccc21,i,4.3,?,?,?
N#Cc1c(N)n(CCNC(=O)c2cccs2)c2nc3ccccc3nc12,i,5.3,?,?,i
O=C(C1=C(O)C(=O)N(CCN2CCOCC2)C1c1ccccc1)c1cccs1 (configuration not stated),44,nt,nt,nt,i
COc1ccc(-c2cn3cccnc3n2)cc1NC(=O)c1ccc(Br)o1,i,i,i,i,i
Cn1c(N)c(C(=O)NCc2ccccc2)sc1=S,i,4.1,?,?,i
SMILES,FPR ligand,Autofluor Jurkat,VLA-4 antagonist,VLA-4 allo ag,FPRL1 binder
Cc1cccc(-c2noc(CN(C(=O)c3c(-c4ccccc4Cl)noc3C)C(C)C)n2)c1,i,i,59,i,i
O=C1C(CCS(=O)c2ccccc2)C(=O)N(c2ccccc2)N1c1ccccc1 (configuration not stated),34,i,58,i,i
CC(C)OC(=O)c1cc(=O)[nH]c2ccccc12,i,i,i,i,i
CC(C)COC(=O)C(C#N)c1nc2ccccc2nc1N1CCN(Cc2ccccc2)CC1 (configuration not stated),i,i,?,?,i
O=C(c1ccco1)c1nnn(Cc2ccccc2)c1-c1ccccc1,i,i,i,i,i
COc1ccc(OC)c(C2C(C(=O)c3ccco3)=C(O)C(=O)N2CCCN2CCOCC2)c1 (configuration not stated),50,nt,nt,nt,i
CC1CCc2nn(CC(=O)NCCN3CCCCC3C)cc2C1 (configuration not stated),i,i,i,i,i
COc1ccccc1Oc1c(C)oc2c(CN3CCN(CCO)CC3)c(O)ccc2c1=O,i,nt,nt,nt,i
CCOC(=O)c1c(C)c(C(=O)Nc2cc(F)ccc2F)c(C)n1C,i,i,?,?,i
CCN(CC)S(=O)(=O)c1ccc(NC(=O)Cn2cnc3ccccc3c2=O)cc1,i,i,i,i,i
CC1Cc2ccccc2N1C(=O)Cn1c(=O)oc2cc(S(=O)(=O)N3CCCCC3)ccc21 (configuration not stated),i,5.1,?,?,i
Cc1nnc(SCc2cnc(-c3ccccc3)o2)[nH]c1=O,63,i,i,i,52
Oc1cc(NCc2cccnc2)ccc1-c1nc2ccccc2o1,i,3,?,?,i
Cc1ccc(CNC(=O)CN(C)S(=O)(=O)c2cccc3cccnc23)cc1,i,i,i,i,i
CCOC(=O)Cc1cc(=O)n2[nH]c(C)c(-c3ccccc3)c2n1,51,nt,nt,nt,i
CCOC(=O)Cc1c(C)nc2c(-c3ccccc3)c(C)[nH]n2c1=O,i,nt,nt,nt,i
CCCOc1ccccc1NC(=O)c1ccc(N)cc1,i,i,i,i,i
Cc1onc(-c2ccccc2)c1C(=O)NC(CC(=O)O)c1ccc(OC(C)C)cc1 (configuration not stated),i,i,86,i,i
C=CCn1c(NC(=O)c2ccccc2)c(C#N)c2nc3ccccc3nc21,?,nt,nt,nt,32
COc1ccc(-c2nnc(Nc3nc4c(OC)cccc4s3)o2)c(OC)c1,62,i,68,i,i
Cc1nc2c(C#N)c[nH]n2c(=O)c1Cc1ccccc1,40,nt,nt,nt,i
CCOC(=O)CCn1nc(-c2ccc(Cl)cc2)cc1N,54,i,i,i,51
CCCC(=O)Nc1cc(-c2cn3cccnc3n2)ccc1OC,i,i,i,i,47
CCn1cc(C(=O)NC2CCCC2)c(=O)c2cc(S(=O)(=O)N3CCOCC3)ccc21,i,i,i,i,i
Cc1ccc(-c2nnn(CC(=O)N(CC(=O)NC3CCCCC3)c3cnc4ccccc4c3)n2)o1,i,i,i,i,i
Cc1nc2c(C#N)c(C)[nH]n2c(=O)c1Cc1ccccc1,32,nt,nt,nt,i
C=CCOC(=O)C(C#N)c1nc2ccccc2nc1N1CCN(Cc2ccccc2)CC1 (configuration not stated),i,2.8,?,?,i
Cc1ccc(C)c(C(=O)N(Cc2nc(-c3ccc(Cl)cc3)no2)C(C)C)c1,i,i,i,i,i
C=CCOc1cccc(C2C(C(=O)c3ccco3)=C(O)C(=O)N2CCN2CCOCC2)c1 (configuration not stated),63,nt,nt,nt,i
